According to publication PMC4081100, “A DNA-binding-site landscape and regulatory network analysis for NAC transcription factors in Arabidopsis thaliana”:

Experiments:
Assay in all cases: universal protein binding microarray (PBM); transcription factors of Arabidopsis thaliana; high values mean tight binding
GST-ANAC092(1-176) = molecular target: T1, GST-ANAC092(1-176) (Arabidopsis thaliana, UniProt Q9FKA0 1-176); settings: protein: recombinant; tags: GST; chain copies: 2; dsDNA, one strand shown
T1 sequence: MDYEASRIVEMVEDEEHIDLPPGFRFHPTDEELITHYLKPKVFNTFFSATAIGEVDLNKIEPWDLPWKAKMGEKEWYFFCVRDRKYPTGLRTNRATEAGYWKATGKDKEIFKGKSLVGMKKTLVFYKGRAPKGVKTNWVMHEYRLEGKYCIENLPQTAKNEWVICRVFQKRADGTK
Procedure, shortened: (§1)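 Cells were induced to make GST-tagged NAC-domain, full-length or DNA-binding-domain proteins, and zinc acetate was added for zinc-finger proteins. These proteins were purified on glutathione–Sepharose 4B, quantified by A280 or anti-GST western blot, and applied in duplicate at 200 to 500 nM final to custom all-10-mer Agilent 4 × 180K arrays that primer extension had made double-stranded. Binding is given as the normalised enrichment score (E-score) for scored gapped and ungapped 8-mers.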

GST-NTL6(1-168) = GST-NTL6(1-168) (Arabidopsis thaliana, UniProt Q9SCK6 1-168); settings: protein: recombinant; tags: GST; chain copies: 2; dsDNA, one strand shown
Procedure, shortened: as §1

GST-ANAC019 NAC domain = molecular target: T2, GST-ANAC019 NAC domain (Arabidopsis thaliana, UniProt Q9C932 14-162); settings: protein: recombinant; tags: GST; chain copies: 2; dsDNA, one strand shown
T2 sequence: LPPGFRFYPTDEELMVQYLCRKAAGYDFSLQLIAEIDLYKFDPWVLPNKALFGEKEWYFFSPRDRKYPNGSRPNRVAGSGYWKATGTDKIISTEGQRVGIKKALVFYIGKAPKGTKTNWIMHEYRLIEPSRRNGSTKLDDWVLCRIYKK
Procedure, shortened: as §1

GST-ANAC055(1-171) = molecular target: T3, GST-ANAC055(1-171) (Arabidopsis thaliana, UniProt Q9LDY8 1-171); settings: protein: recombinant; tags: GST; chain copies: 2; dsDNA, one strand shown
T3 sequence: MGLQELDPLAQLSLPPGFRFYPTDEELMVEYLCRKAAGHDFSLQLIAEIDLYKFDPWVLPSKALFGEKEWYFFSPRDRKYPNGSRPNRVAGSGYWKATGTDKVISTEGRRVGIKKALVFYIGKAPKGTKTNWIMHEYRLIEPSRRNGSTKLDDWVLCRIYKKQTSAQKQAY
Procedure, shortened: as §1

GST-ATAF1 NAC domain = molecular target: T4, GST-ATAF1 NAC domain (Arabidopsis thaliana, UniProt Q39013 7-158); settings: protein: recombinant; tags: GST; chain copies: 2; dsDNA, one strand shown
T4 sequence: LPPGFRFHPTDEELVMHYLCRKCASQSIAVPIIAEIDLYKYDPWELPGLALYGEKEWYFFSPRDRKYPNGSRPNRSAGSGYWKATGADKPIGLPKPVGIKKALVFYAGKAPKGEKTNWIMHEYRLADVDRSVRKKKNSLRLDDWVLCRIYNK
Procedure, shortened: as §1

[1] = molecular target: T5, GST-ANAC092(1-285) full length (Arabidopsis thaliana, UniProt Q9FKA0 1-285); settings: protein: recombinant; tags: GST; chain copies: 2; dsDNA, one strand shown
T5 sequence: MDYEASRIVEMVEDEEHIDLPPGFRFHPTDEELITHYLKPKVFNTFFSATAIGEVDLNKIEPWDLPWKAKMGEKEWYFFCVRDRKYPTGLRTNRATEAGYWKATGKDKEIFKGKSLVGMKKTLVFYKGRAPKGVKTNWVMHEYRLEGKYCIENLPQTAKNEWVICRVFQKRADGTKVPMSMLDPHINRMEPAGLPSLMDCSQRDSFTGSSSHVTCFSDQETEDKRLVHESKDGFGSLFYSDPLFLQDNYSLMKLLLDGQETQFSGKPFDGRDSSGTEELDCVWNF
Procedure, shortened: as §1

GST-NAP(1-166) = molecular target: T6, GST-NAP(1-166) (Arabidopsis thaliana, UniProt O49255 1-166); settings: protein: recombinant; tags: GST; chain copies: 2; dsDNA, one strand shown
T6 sequence: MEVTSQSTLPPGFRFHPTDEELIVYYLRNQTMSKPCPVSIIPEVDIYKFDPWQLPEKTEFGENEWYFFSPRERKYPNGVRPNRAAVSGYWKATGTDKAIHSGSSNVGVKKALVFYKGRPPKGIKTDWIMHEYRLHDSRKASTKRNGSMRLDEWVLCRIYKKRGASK
Procedure, shortened: as §1

GST-NST2(1-184) = molecular target: T7, GST-NST2(1-184) (Arabidopsis thaliana, UniProt Q9M274 1-184); settings: protein: recombinant; tags: GST; chain copies: 2; dsDNA, one strand shown
T7 sequence: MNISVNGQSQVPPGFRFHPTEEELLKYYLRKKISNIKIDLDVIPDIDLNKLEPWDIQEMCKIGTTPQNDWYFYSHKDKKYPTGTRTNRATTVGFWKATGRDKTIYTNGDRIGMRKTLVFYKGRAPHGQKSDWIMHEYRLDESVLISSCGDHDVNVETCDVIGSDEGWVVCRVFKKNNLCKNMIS
Procedure, shortened: as §1

GST-SND1(1-203) = molecular target: T8, GST-SND1(1-203) (Arabidopsis thaliana, UniProt Q9LPI7 1-203); settings: protein: recombinant; tags: GST; chain copies: 2; dsDNA, one strand shown
T8 sequence: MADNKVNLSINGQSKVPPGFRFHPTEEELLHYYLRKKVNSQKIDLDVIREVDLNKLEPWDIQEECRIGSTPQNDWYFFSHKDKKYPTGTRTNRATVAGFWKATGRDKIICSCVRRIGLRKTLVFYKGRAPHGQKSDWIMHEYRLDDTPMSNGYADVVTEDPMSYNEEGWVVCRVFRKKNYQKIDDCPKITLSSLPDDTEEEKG
Procedure, shortened: as §1

GST-VND3 NAC domain = molecular target: T9, GST-VND3 NAC domain (Arabidopsis thaliana, UniProt Q9FH59 12-162); settings: protein: recombinant; tags: GST; chain copies: 2; dsDNA, one strand shown
T9 sequence: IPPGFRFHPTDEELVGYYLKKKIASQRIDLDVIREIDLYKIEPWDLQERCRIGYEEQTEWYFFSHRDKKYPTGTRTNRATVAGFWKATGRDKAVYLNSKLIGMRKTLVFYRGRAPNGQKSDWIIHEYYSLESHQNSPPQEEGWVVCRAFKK
Procedure, shortened: as §1

GST-VND7 NAC domain = molecular target: T10, GST-VND7 NAC domain (Arabidopsis thaliana, UniProt Q9C8W9 9-158); settings: protein: recombinant; tags: GST; chain copies: 2; dsDNA, one strand shown
T10 sequence: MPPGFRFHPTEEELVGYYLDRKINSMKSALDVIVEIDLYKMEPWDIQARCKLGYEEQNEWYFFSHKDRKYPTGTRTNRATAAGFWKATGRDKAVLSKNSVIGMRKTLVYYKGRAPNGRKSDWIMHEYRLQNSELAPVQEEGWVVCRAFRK
Procedure, shortened: as §1

GST-WRKY1(266-371) = GST-WRKY1(266-371) (Arabidopsis thaliana, UniProt Q9SI37 266-371); settings: protein: recombinant; tags: GST; dsDNA, one strand shown
Procedure, shortened: as §1

GST-NTL8 NAC domain = molecular target: T11, GST-NTL8 NAC domain (Arabidopsis thaliana, UniProt Q9XIN7 14-156); settings: protein: recombinant; tags: GST; chain copies: 2; dsDNA, one strand shown
T11 sequence: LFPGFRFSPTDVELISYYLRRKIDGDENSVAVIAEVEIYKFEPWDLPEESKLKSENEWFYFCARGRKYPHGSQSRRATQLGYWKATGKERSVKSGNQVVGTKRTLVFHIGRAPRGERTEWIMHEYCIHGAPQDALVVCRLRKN
Procedure, shortened: as §1

Chain of GST-NTL6(1-168) (Q9SCK6 1-168): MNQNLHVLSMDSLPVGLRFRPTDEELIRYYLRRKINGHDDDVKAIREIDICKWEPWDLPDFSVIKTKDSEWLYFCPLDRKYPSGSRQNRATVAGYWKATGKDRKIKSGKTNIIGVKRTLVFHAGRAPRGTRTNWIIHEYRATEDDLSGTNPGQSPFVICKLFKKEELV
Chain of GST-WRKY1(266-371) (Q9SI37 266-371): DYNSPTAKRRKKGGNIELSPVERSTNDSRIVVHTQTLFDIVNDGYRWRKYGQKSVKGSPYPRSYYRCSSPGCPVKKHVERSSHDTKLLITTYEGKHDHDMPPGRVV

Sequence | binding signal (GST-ANAC092(1-176)) | binding signal (GST-NTL6(1-168)) | binding signal (GST-ANAC019 NAC domain) | binding signal (GST-ANAC055(1-171)) | binding signal (GST-ATAF1 NAC domain) | binding signal [1] | binding signal (GST-NAP(1-166)) | binding signal (GST-NST2(1-184)) | binding signal (GST-SND1(1-203)) | binding signal (GST-VND3 NAC domain) | binding signal (GST-VND7 NAC domain) | binding signal (GST-WRKY1(266-371)) | binding signal (GST-NTL8 NAC domain)
TACACGCA | 0.467 E-score | 0.0803 E-score | 0.415 E-score | 0.382 E-score | 0.369 E-score | 0.463 E-score | 0.375 E-score | 0.363 E-score | 0.385 E-score | 0.404 E-score | 0.385 E-score |  | 
CGTCAACG | 0.117 E-score |  | 0.109 E-score |  | 0.0746 E-score | 0.159 E-score | 0.108 E-score |  | 0.0973 E-score | 0.0692 E-score | 0.0989 E-score | 0.47 E-score | 
TACGTTAA | 0.43 E-score | 0.14 E-score | 0.0653 E-score | 0.154 E-score | 0.243 E-score | 0.432 E-score | 0.12 E-score | 0.321 E-score | 0.462 E-score | 0.249 E-score | 0.173 E-score |  | 
AGTCAAAA | 0.157 E-score |  | 0.0721 E-score |  | 0.234 E-score | 0.0672 E-score |  |  | 0.111 E-score | 0.104 E-score | 0.0632 E-score | 0.47 E-score | 
AATAGCGT | 0.39 E-score |  |  | 0.138 E-score | 0.114 E-score | 0.412 E-score | 0.121 E-score | 0.261 E-score | 0.383 E-score | 0.119 E-score | 0.191 E-score | 0.0558 E-score | 
ACGCAATA | 0.444 E-score |  | 0.233 E-score | 0.212 E-score | 0.166 E-score | 0.447 E-score | 0.301 E-score | 0.288 E-score | 0.419 E-score | 0.312 E-score | 0.288 E-score | 0.0639 E-score | 0.0551 E-score
GATTGACC | 0.141 E-score |  |  | 0.0576 E-score |  | 0.14 E-score |  |  | 0.0705 E-score | 0.138 E-score | 0.059 E-score | 0.479 E-score | 
GACTTTTA |  |  | 0.0971 E-score | 0.051 E-score | 0.17 E-score | 0.141 E-score |  |  | 0.0841 E-score | 0.0985 E-score | 0.149 E-score | 0.414 E-score | 
ACACTCAA | 0.425 E-score |  | 0.116 E-score | 0.174 E-score | 0.17 E-score | 0.448 E-score | 0.07 E-score | 0.184 E-score | 0.264 E-score | 0.092 E-score | 0.185 E-score | 0.133 E-score | 0.0774 E-score
GACGTCAA | 0.16 E-score |  |  | 0.0759 E-score | 0.0728 E-score | 0.19 E-score | 0.122 E-score | 0.0988 E-score | 0.139 E-score | 0.126 E-score | 0.0526 E-score | 0.436 E-score | 
ATTGCGTG | 0.494 E-score |  | 0.466 E-score | 0.452 E-score | 0.355 E-score | 0.494 E-score | 0.458 E-score | 0.459 E-score | 0.471 E-score | 0.441 E-score | 0.46 E-score | 0.0947 E-score | 0.188 E-score
AACTTGAC | 0.0775 E-score |  |  | 0.105 E-score | 0.0699 E-score | 0.088 E-score |  | 0.173 E-score | 0.136 E-score | 0.152 E-score | 0.0683 E-score | 0.425 E-score | 
ATACGAAA | 0.393 E-score | 0.184 E-score | 0.166 E-score | 0.202 E-score | 0.259 E-score | 0.421 E-score | 0.251 E-score | 0.271 E-score | 0.239 E-score | 0.296 E-score | 0.205 E-score |  | 
CTTGCGTA | 0.471 E-score |  | 0.382 E-score | 0.306 E-score | 0.317 E-score | 0.474 E-score | 0.386 E-score | 0.332 E-score | 0.479 E-score | 0.416 E-score | 0.394 E-score | 0.0686 E-score | 0.0618 E-score
AAAGTCAT |  |  |  |  | 0.14 E-score | 0.119 E-score | 0.0502 E-score | 0.0576 E-score | 0.162 E-score | 0.0602 E-score | 0.121 E-score | 0.428 E-score | 
ACACGTCT | 0.422 E-score |  | 0.459 E-score | 0.405 E-score | 0.393 E-score | 0.425 E-score | 0.346 E-score | 0.168 E-score | 0.174 E-score | 0.396 E-score | 0.421 E-score | 0.114 E-score | 
ACGTCTCC | 0.21 E-score |  | 0.411 E-score | 0.353 E-score | 0.368 E-score | 0.33 E-score | 0.273 E-score | 0.167 E-score | 0.182 E-score | 0.34 E-score | 0.322 E-score | 0.0802 E-score | 0.052 E-score
TAAGTCAA |  | 0.268 E-score |  | 0.121 E-score | 0.208 E-score | 0.158 E-score |  | 0.172 E-score | 0.175 E-score | 0.0988 E-score | 0.145 E-score | 0.483 E-score | 
ATAGCGTG | 0.464 E-score | 0.0569 E-score | 0.174 E-score | 0.167 E-score | 0.128 E-score | 0.47 E-score | 0.105 E-score | 0.332 E-score | 0.418 E-score | 0.218 E-score | 0.15 E-score |  | 
